Bioassay records from PubChem BioAssay.
Six1-Eya2 inh: blocks human Six1 binding to Eya2; Q15475+O00167; AlphaScreen GST-Six1/His-Eya2 binding, biochemical; hits give low values; activity change, % (concentration not given with the values); actives 0.56% (n = 360,000); AID 651725; in the data active = activity change below about -65%; inconclusive = mostly about -30% to -63%; note: % is set by controls: 0 for no effect and ±100 for the full control effect
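GST-Six1 + His-Eya2 (5X stock: 250/500 nM); Tris pH 8.0, 300 mM NaCl, 0.05% BSA, 0.02% Tween 20; GSH donor/Ni acceptor beads; 1 h 37 °C dark; AlphaScreen readout.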
HP1b chromo inh: blocks HP1-beta chromodomain binding to methylated histone tails. P83916. AlphaScreen HP1-beta / biotin-H3K9me3 peptide binding. Potency, µM (series often up to 114 µM), for inactives: at the highest dose activity change, negative = inhibition, actives largely listed as inhibitors. actives 0.56% (n = 390,000); note: potency is the fitted concentration of half-maximal effect; nearly all actives have a fitted effect of over 70% in size
Target sequence (P83916 whole entry, looked up): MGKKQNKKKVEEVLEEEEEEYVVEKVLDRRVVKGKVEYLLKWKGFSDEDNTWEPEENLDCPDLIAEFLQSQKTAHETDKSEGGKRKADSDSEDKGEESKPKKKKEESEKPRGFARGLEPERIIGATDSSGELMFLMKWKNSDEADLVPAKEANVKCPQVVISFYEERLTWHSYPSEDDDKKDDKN
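AlphaScreen: HP1-beta (50 nM) preformed 30 min with biotin-H3(1-18)K9me3 peptide (50 nM) in PBS pH 7.4, 0.01% Tween-20. Compound added for 30 min at RT, then streptavidin donor/nickel chelate acceptor beads (10 ug/mL) for 30 min.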
G9a block: G9a (human) methyltransferase inhibition. actives 8.8% (n = 350,000). Potency, µM (highest dose often 102 µM), inactives show at the top dose activity, negative = inhibition, actives largely listed as inhibitors. G9a H3K9 monomethylation, AlphaScreen, 2 h. Q96KQ7. AID 504332; note: potency is the fitted concentration of half-maximal effect; % is set by controls: 0 for no effect and ±100 for the full control effect; nearly all actives have a fitted effect of over 75% in size
Target sequence (Q96KQ7 913-1193 limits assumed): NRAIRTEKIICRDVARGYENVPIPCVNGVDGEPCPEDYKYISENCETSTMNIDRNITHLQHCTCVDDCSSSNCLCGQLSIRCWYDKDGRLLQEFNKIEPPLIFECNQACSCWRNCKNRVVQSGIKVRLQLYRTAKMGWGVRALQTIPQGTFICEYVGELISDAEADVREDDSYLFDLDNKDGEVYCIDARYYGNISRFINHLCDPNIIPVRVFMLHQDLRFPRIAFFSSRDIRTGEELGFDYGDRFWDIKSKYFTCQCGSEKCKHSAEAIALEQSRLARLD
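Methyltransferase reactions run at room temperature for 2 h (20 nM enzyme, 500 nM biotin-H3K9 peptide, 20 uM SAM) after a 15 min compound preincubation; product detected by AlphaScreen beads and anti-H3K9me1 antibody.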
JMJD2A Tudor inh: JMJD2A Tudor domain (human) inhibition; Potency, µM (top dose mostly 114 µM), without a hit: at the top dose activity change, negative = inhibition, hits mostly inhibitors; AlphaScreen JMJD2A-Tudor / H3K4me3 peptide binding; O75164; actives 4.4% (n = 390,000); note: potency is the fitted concentration of half-maximal effect; % is set by controls: 0 for no effect and ±100 for the full control effect; nearly all actives have a fitted effect of over 50% in size
BAZ2B block: blocks human BAZ2B; Q9UIF8; AlphaScreen BAZ2B-H3K14Ac peptide displacement; Potency, µM (series often up to 114 µM), without a hit: at the highest dose activity change, negative = inhibition, usual class: inhibitors; actives 4.4% (n = 360,000); AID 504333; note: potency is the fitted concentration of half-maximal effect; % is set by controls: 0 for no effect and ±100 for the full control effect; nearly all actives have a fitted effect of over 60% in size
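Inhibition is scored as reduced AlphaScreen emission. The BAZ2B/b-H3(5-23)K14Ac complex (50 nM each) in PBS pH 7.4, 0.01% Tween-20 meets compound (up to 110 uM) for 30 min at RT before bead addition.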
CtBP-E1A blk: CtBP/E1A binding inhibition; AlphaScreen GST-E1A/His-CtBP binding, 1536-well; hits give low values; activity change, % (no concentration beside the values); actives 0.49% (n = 340,000); in the data active = activity change below about -65%; inconclusive = mostly about -30% to -63%; note: % is set by controls: 0 for no effect and ±100 for the full control effect
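Steps: dispense buffer (Tris pH 8.0, NaCl 300 mM, TCEP 1 mM, BSA, Tween 20); add 5X protein mix (GST-E1A, His-CtBP, 125 nM each); pin 23 nL compound; 2 h at 37 °C, dark; add 5X beads (50 ug/mL); 1 h; read.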
Active calls of the source: *; ? = inconclusive; nt = no result shown; [ ] = remark or other dose. An excerpt weighted towards active compounds, which were near 10% of everything screened. Unless noted, calls come from the whole dose curve; as a rule, active = well fitted inhibition curve with a large enough effect; inconclusive = small, poorly fitted or top-dose-only effect; inactive = no such curve, though single readings can be large or run the other way.

SMILES	Six1-Eya2 inh	HP1b chromo inh	G9a block	JMJD2A Tudor inh	BAZ2B block	CtBP-E1A blk
CN(C)c1ccc(C(=O)NC2CCCc3ccccc32)cc1 (configuration not stated)	-13	28%	24%[12.7 µM]	-4%	-29%	-18
O=C(NCCS(=O)(=O)N1CCN(c2ccccc2F)CC1)c1ccccc1C(F)(F)F	nt	18%[57 µM]	14%[59 µM]	-22%	-2%	nt
COc1ccc(N2CCN(C(=O)c3ccc(CS(=O)c4cccc(C)c4)o3)CC2)cc1 (configuration not stated)	-5	22%	56µM*	-22%	?	-2
CCOc1ccc(C(=O)c2cn(CC(=O)Nc3ccc(F)cc3)c3cc4c(cc3c2=O)OCO4)cc1	nt	25%	-2%[59 µM]	-17%	-20%	nt
CSCCC(NC(N)=O)C(=O)Nc1cccc(S(=O)(=O)N2CCOCC2)c1 (configuration not stated)	8	18%	-7%	10%	-2%	-1
COc1ccc(C)cc1Nc1n[n+](-c2ccccc2)c(-c2ccc(OC)c(OC)c2OC)s1	0	-3%	nt	?	?	-3
CSc1ccccc1NC(=O)Cn1nc([N+](=O)[O-])cc1C	2	33%	28µM*	-22%	-2%	8
O=C(COC(=O)c1ccccc1O)NNC(=O)c1ccc(Br)cc1	3	40%	?	-1%	-5%	5
Cc1cccc(N2CCN(S(=O)(=O)c3ccc(-c4coc(C)n4)cc3)CC2C)c1 (configuration not stated)	-9	-1%	25µM*	-26%	?	-10
CCCOc1ccc(/C=C/C(=O)Nc2ccc([N+](=O)[O-])cc2)cc1	-12	8%	-2%	-25%	5%	-15
Brc1cccc(CN2CCCCCC2)c1	1	?	25µM*	20µM*	?	10
Cc1nc2ccccc2n1C1CCN(C(=O)Nc2ccccc2)CC1	3	29%	?	4%	-15%	-3
C=CCOc1ccc(CNc2ccc(NC(=O)CC(C)C)cc2)cc1OC	-14	-1%	71µM*	?	50µM*	5
Cn1cccc1CC(=O)N/N=C/c1ccc([N+](=O)[O-])cc1	-21	?	50µM*	?	?	-24
N#CC(C#N)=C1SC(=Nc2ccccc2)C(=Nc2ccccc2)N1c1ccccc1	12	?	nt	?	nt	34
COc1cc2c(cc1OC)n(CC(=O)NC1CCCCCC1)n1c(C)cc(=O)nc21	1	-14%	23%	50µM*	-14%	-1
COc1ccccc1-n1ccnc1SCC(=O)NCC1CCCO1 (configuration not stated)	4	24%	0%	8%	-3%[57.1 µM]	10
Cc1cccc2[nH]c(CN(C)Cc3nc(CC4CC4)no3)nc12	5	32%	11%	-21%	1%	-11
CCOc1ccc(C2=CC(c3cccc(Br)c3)n3c(nc4ccccc43)N2)cc1Cl (configuration not stated)	nt	9%	?	-13%	11%	nt
C/C(=N\Nc1ccccn1)c1ccc(S(=O)(=O)NCc2ccco2)cc1	-21	?	-14%[59 µM]	-30%[57.1 µM]	50µM*	-23
COc1cc(NS(=O)(=O)c2cccc3nsnc23)cc(OC)c1	-1	-10%	2µM*	45µM*	56µM*	-2
COc1ccccc1Nc1ccc(C(=O)O)cc1[N+](=O)[O-]	-3	10%	?	-28%	-34%	3
COc1ccc(S(=O)(=O)Nc2cc3c4c(c2)CC(=O)N4CCC3)cc1	2	-4%	32µM*	-16%	-20%	-1
CCCNc1ccc(C(=O)OCC)cc1[N+](=O)[O-]	-20	?	?	?	?	6
CN1C2=CC=CC=CC2=[N+](C)C12C=CC(=[N+]([O-])[O-])C=C2[N+](=O)[O-] (configuration not stated)	-25	?	32µM*	-28%	35µM*	12
O=C(Cn1nnc(-c2ccccc2Cl)n1)NCc1ccc2c(c1)OCO2	10	22%	-6%[59 µM]	0%	-2%	-6
O=C(CC(=O)Nc1ccccc1[N+](=O)[O-])Nc1ccccc1[N+](=O)[O-]	-9	12%	1%	-24%	-15%	-20
